Mito fusion yeast: mitochondrial division inhibition or fusion activation; Potency, µM (highest dose often 46.1 µM), inactives show top-dose growth rescue (activation), most hits filed as activators; 320,000 tested, 0.23% active; S. cerevisiae fusion-defective mutant growth rescue, CellTiterGlo 48 h; also: potency is read from the fitted curve at half-maximal effect; % of control where 0% means no effect; nearly all actives have a fitted effect of over 45% in size
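Luminescent cell viability in 1536-well qHTS format served as the measure of rescued growth in ts fusion-mutant S. cerevisiae cultured on non-fermentable YPEG for 48 hours at 37C.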
TCR activator: T cell receptor activation; 330,000 tested, under 10 active; Potency, µM (top dose mostly 9.22 µM), for the others: at the highest dose activation of IL-2 secretion, hits mostly activators; primary human leukocytes, anti-CD3, IL-2 HTRF, 48 h; also: % of control where 0% means no effect
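IL-2 release read by HTRF sandwich (Eu cryptate donor, d2 acceptor, 665 nm emission) after 48 hr exposure of primary human leukocytes to compound together with anti-CD3 beads in the absence of co-stimulatory signals.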
IL2 activator: IL-2 activation | IL-2 activation reporter assay, cell-based qHTS; stimulated with anti-CD3/CD4/CD28 beads; in transgenic mouse T cells | activation, % (series mostly up to about 46 µM) | 360,000 tested, 0.065% active; in the data active = activation above about 50%; inconclusive = mostly about 30% to 49%; also: 0% is about no effect
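Using fluorescent plate cytometry, EGFP and DsRed are detected in transgenic mouse T cells stimulated 18 h at 37 degrees C with antibody-coated beads after 60 min compound pretreatment.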
BRCA1 expr up: BRCA1 expression activation; 380,000 tested, 1.1% active; MCF7-BRCA1-FFLuc reporter, luminescence, 48 h; response scale: scaled: vehicle 0%, 10 µM genistein 100%; Potency, µM (titrated, usually from 46.1 µM), for inactives: top-dose activation, usual class: activators; also: potency is read from the fitted curve at half-maximal effect; nearly all actives have a fitted effect of over 80% in size
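MCF7 cells carrying a BRCA1-firefly luciferase reporter (2000 cells/well, phenol-red free MEM) were attached for 2 h at 37 °C, then given compounds for 48 h. Luminescence was read 15 min after luciferase reagent; activity normalized to genistein (10 microM) and DMSO.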
p53 reactivator: restores transcriptional activity of mutant p53; 320,000 tested, 0.063% active; Potency, µM (top dose mostly 92.2 µM), for the others: top-dose activity change, positive = activation, hits mostly activators; AID 504706; H1299 p53-A138V BP100-luciferase reporter, luminescence, 24 h; also: potency is read from the fitted curve at half-maximal effect; % of control where 0% means no effect; nearly all actives have a fitted effect of over 45% in size
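p53-null H1299 cells stably carrying temperature-sensitive p53-A138V and a BP100-luciferase reporter were pinned with compounds (4-point, 1:5 series) and held 24 hrs at 37 deg C. Luminescence was read 10 min after detection reagent.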
* hit, by the source's call; ! = not confirmed by another sample; [ ] = dose if it differs, or a comment. Rows were chosen to be rich in hits. Some 1.3% of all compounds tested hit in one or more screens of this group. Unless noted, calls follow the shape of the dose curve; as a rule, active = well fitted curve in the direction sought with a large enough effect; inconclusive = small, poorly fitted or top-dose-only effect, or another doubt; inactive = no such curve, though single readings can be large; an effect the other way counts as inactive or inconclusive.

What do the screens show for `C/C(=N\OC(=O)c1cccc(C(F)(F)F)c1)c1sc(-c2ccccc2)nc1C`?
Mito fusion yeast: -2%; TCR activator: -2%; IL2 activator: 0; BRCA1 expr up: inconclusive; p53 reactivator: 3%

What do the screens show for `Cc1ccc(-n2ncc(Cl)c2C(=O)NCc2ccccc2)cc1`?
Mito fusion yeast: 27%; TCR activator: -6%; IL2 activator: -3; BRCA1 expr up: 11µM*; p53 reactivator: 8%

How did CC(=O)c1ccc(NC(=O)CSC2=Nc3ccccc3N=C(c3ccc(F)cc3)C2)cc1 do in these assays?
BRCA1 expr up: 8%

How did Cc1cccc(Nc2ccc([N+](=O)[O-])cn2)c1 do in these assays?
Mito fusion yeast: -5%; IL2 activator: 0; BRCA1 expr up: 11µM*; p53 reactivator: inconclusive

Results for Cc1ccc(OC(=O)c2ccc3nc(C)sc3c2)cc1 ?
Mito fusion yeast: 0%; TCR activator: 3%; IL2 activator: 394*; BRCA1 expr up: 0%; p53 reactivator: 13%

What do the screens show for `c1ccc(CCc2nc(-c3ccccc3)no2)cc1`?
Mito fusion yeast: -1%; TCR activator: 9%; IL2 activator: -2; BRCA1 expr up: 13µM*; p53 reactivator: 19%

What do the screens show for `CCOC(=O)c1cc(-c2ccc(N)cc2)sc1N`?
Mito fusion yeast: -1%; TCR activator: 0%; IL2 activator: -3; BRCA1 expr up: inconclusive; p53 reactivator: 9%

Results for O=C(NCc1ccccn1)Nc1cccc(Cl)c1Cl ?
Mito fusion yeast: 3%; TCR activator: -5%; IL2 activator: 1; BRCA1 expr up: 10µM*; p53 reactivator: 10%

How did CCCc1c(-c2ccc(O)cc2)nn(-c2ccc(O)cc2)c1-c1ccc(O)cc1 do in these assays?
Mito fusion yeast: 16µM*!; TCR activator: -5%; IL2 activator: 0; BRCA1 expr up: -23%; p53 reactivator: -3%

What do the screens show for `CCc1noc(-c2ccc(N3CCC(C)CC3)c([N+](=O)[O-])c2)n1`?
BRCA1 expr up: 8.9µM*

What do the screens show for `O=C1c2ccccc2C(=O)N1c1ccc(O)cc1`?
BRCA1 expr up: 8%

How did CC(=O)Cc1nsc(Nc2ccc(Cl)cc2)n1 do in these assays?
Mito fusion yeast: -7%; TCR activator: 3%; IL2 activator: 1; BRCA1 expr up: 10µM*; p53 reactivator: 0%

How did O=c1cc2c(nn1Cc1ccc(Cl)cc1Cl)-c1ccccc1CC2 do in these assays?
Mito fusion yeast: inconclusive; TCR activator: 1%; IL2 activator: -3; BRCA1 expr up: -47%; p53 reactivator: 2%

What do the screens show for `COc1ccc(/C(C#N)=C/c2ccccn2)cc1`?
Mito fusion yeast: -4%; TCR activator: 6%; IL2 activator: -2; BRCA1 expr up: 2.8µM*; p53 reactivator: inconclusive

How did CCN1/C(=C2/SC(=S)N(NC(C)=O)C2=O)Sc2ccc(OC)cc21 do in these assays?
Mito fusion yeast: 1%; IL2 activator: 1; BRCA1 expr up: -10%; p53 reactivator: 6%

Results for Cc1ccc(C(=O)Oc2cccc(NC(=O)c3ccccc3)c2)cc1C ?
Mito fusion yeast: 10µM*; TCR activator: -9%[46.1 µM]; IL2 activator: 1; BRCA1 expr up: 52%; p53 reactivator: inconclusive

Results for Cc1cc(F)ccc1NC(=O)C1CCCN(S(=O)(=O)c2ccc3c(c2)CCCC(=O)N3)C1 (stereo not given) ?
BRCA1 expr up: -3%

How did Cc1ccc(C(=O)N2c3ccccc3CC2C)o1 (stereo not given) do in these assays?
Mito fusion yeast: -5%; TCR activator: -4%; IL2 activator: 1; BRCA1 expr up: 4µM*; p53 reactivator: 8%

Results for CC1(C)CC(=O)c2cnc(NC3CC3)nc2C1 ?
Mito fusion yeast: -3%; TCR activator: 0%; IL2 activator: -6; BRCA1 expr up: 28%; p53 reactivator: 0%

How did Cn1c(/C(C#N)=C(\O)CN2CCN(Cc3ccccc3)CC2)nc2ccccc21 do in these assays?
Mito fusion yeast: 1%; TCR activator: -3%; IL2 activator: 1; BRCA1 expr up: -10%; p53 reactivator: -6%

How did Cc1ccc(-c2nn(-c3ccccc3)cc2C=C2C(=O)CC(C)(C)CC2=O)cc1 do in these assays?
Mito fusion yeast: -4%; TCR activator: -1%; IL2 activator: 0; BRCA1 expr up: 6.3µM*; p53 reactivator: -3%

How did O=C(C[N+]12CN3CN(CN(C3)C1)C2)c1ccc(O)c(O)c1 do in these assays?
BRCA1 expr up: 3%

How did CCNc1ccc(C(=O)Nc2ccc3nc(C)sc3c2)cc1[N+](=O)[O-] do in these assays?
Mito fusion yeast: 35µM*; TCR activator: 2%[46.1 µM]; IL2 activator: 1; BRCA1 expr up: -11%; p53 reactivator: 10%

How did O=[N+]([O-])c1ccc(/C=C/c2ccnc3ccccc23)c([N+](=O)[O-])c1 do in these assays?
BRCA1 expr up: -25%

Results for Cc1c(C(=O)O)cccc1-c1ccc(/C=C2/NC(=O)N(c3ccccc3)C2=O)o1 ?
Mito fusion yeast: -3%; TCR activator: -1%; IL2 activator: -2; BRCA1 expr up: 104%; p53 reactivator: 11%

What do the screens show for `CN(C)c1ccc(C(=O)N=c2sccn2C)cc1[N+](=O)[O-]`?
Mito fusion yeast: 0%; TCR activator: 1%; IL2 activator: -4; BRCA1 expr up: 11µM*; p53 reactivator: inconclusive

How did Nc1c(-c2ccc3c(c2)OCCO3)oc2ccccc2c1=O do in these assays?
Mito fusion yeast: 2%; TCR activator: -4%; IL2 activator: -4; BRCA1 expr up: 2.5µM*; p53 reactivator: inconclusive

How did Cc1ccc(Nc2nc3ccccc3s2)cc1 do in these assays?
Mito fusion yeast: -2%; TCR activator: 2%[46.1 µM]; IL2 activator: 0; BRCA1 expr up: -18%; p53 reactivator: inconclusive

What do the screens show for `CC(NC(=O)c1cnn2c1NC(=C1CC1)C=C2C(F)F)c1ccncc1` (stereo not given)?
BRCA1 expr up: 16%

What do the screens show for `CC(=O)CSc1nc(N)c(C#N)c(-c2cccs2)c1C#N`?
Mito fusion yeast: 4%; IL2 activator: -2; BRCA1 expr up: -30%; p53 reactivator: 12%

What do the screens show for `COc1cccc(-n2c(SCc3ccccc3C)nc3c([nH]c4ccccc43)c2=O)c1`?
BRCA1 expr up: -18%

How did CCOc1ccc2cc(C(=O)c3ccccc3)c(=O)oc2c1 do in these assays?
Mito fusion yeast: -4%; TCR activator: -4%[46.1 µM]; IL2 activator: -1; BRCA1 expr up: 10µM*; p53 reactivator: inconclusive

What do the screens show for `O=C(NCCCc1nc2ccccc2n1CCOc1ccccc1)C1CCCCC1`?
BRCA1 expr up: -5%

How did O=C(OCC#CCSc1nnc(-c2cccc3ccccc23)s1)c1cccs1 do in these assays?
Mito fusion yeast: -16%

Results for CCN(C(=O)c1ccccc1F)c1nc(-c2ccc(OC)cc2)cs1 ?
Mito fusion yeast: -8%; TCR activator: 7%; IL2 activator: 0; BRCA1 expr up: 7.9µM*; p53 reactivator: 9%
